Test results taken from paper PMC11102866, “Nucleosome-bound NR5A2 structure reveals pioneer factor mechanism by DNA minor groove anchor competition”.
Residue numbers refer to the chain shown, from its start. Names and notes keep the numbering of the source.

B1: 115 (nucleosome)
DNA 1: ATCCTGGAGAATCCCGGTGCCGAGGCCGCTCAATTGGTCGTAGACAGCTCTAGCACCGCTTAAACGCACGTACGCGCTGTCCCCCGCGTTTTAACCGCCAAGGGGATTACTCCCTAGTCAAGGCCAACGTGTCAGATATATACATCCTGTGAT
DNA 2: ATCACAGGATGTATATATCTGACACGTTGGCCTTGACTAGGGAGTAATCCCCTTGGCGGTTAAAACGCGGGGGACAGCGCGTACGTGCGTTTAAGCGGTGCTAGAGCTGTCTACGACCAATTGAGCGGCCTCGGCACCGGGATTCTCCAGGAT
modifications: reconstituted with mouse histones H2A, H2B, H3.3 and H4
B2: 120 (nucleosome)
DNA 1: B1 DNA 1 with A120T, A121C, G122C, G123T, C125A, A127G, C128G, G129C, T130C, G131A
DNA 2: B1 DNA 2 with C23T, A24G, C25G, G26C, T27C, G29T, C31A, C32G, T33G, T34A
modifications: reconstituted with mouse histones H2A, H2B, H3.3 and H4
B3: 117 (nucleosome)
DNA 1: B1 DNA 1 with A120T, A121C, G122A, G123A, C124G, C125G, A126C, A127C, C128A
DNA 2: B1 DNA 2 with G26T, T27G, T28G, G29C, G30C, C31T, C32T, T33G, T34A
modifications: reconstituted with mouse histones H2A, H2B, H3.3 and H4
B4: 119 (nucleosome)
DNA 1: B1 DNA 1 with A120T, A121C, G122T, G123C, C124A, C125A, A126G, A127G, G129C, T130A
DNA 2: B1 DNA 2 with A24T, C25G, T27C, T28C, G29T, G30T, C31G, C32A, T33G, T34A
modifications: reconstituted with mouse histones H2A, H2B, H3.3 and H4
B5: 121 (nucleosome)
DNA 1: B1 DNA 1 with A120T, A121C, G122C, G123A, C124T, C128G, T130C, G131C, T132A
DNA 2: B1 DNA 2 with A22T, C23G, A24G, G26C, G30A, C31T, C32G, T33G, T34A
modifications: reconstituted with mouse histones H2A, H2B, H3.3 and H4
B6: 113 (nucleosome)
DNA 1: ATCCTGGAGAATCCCGGTGCCGAGGCCGCTCAATTGGTCGTAGACAGCTCTAGCACCGCTTAAACGCACGTACGCGCTGTCCCCCGCGTTTTAACCGCCAAGGGGATTACTCCCTTCAAGGCCAGCACGTGTCAGATATATACATCCTGTGAT
DNA 2: ATCACAGGATGTATATATCTGACACGTGCTGGCCTTGAAGGGAGTAATCCCCTTGGCGGTTAAAACGCGGGGGACAGCGCGTACGTGCGTTTAAGCGGTGCTAGAGCTGTCTACGACCAATTGAGCGGCCTCGGCACCGGGATTCTCCAGGAT
modifications: reconstituted with mouse histones H2A, H2B, H3.3 and H4
B7: 118 (nucleosome)
DNA 1: B1 DNA 1 with A120T, A121T, G122C, G123A, C124A, C125G, A126G, A127C, G129A
DNA 2: B1 DNA 2 with C25T, T27G, T28C, G29C, G30T, C31T, C32G, T33A, T34A
modifications: reconstituted with mouse histones H2A, H2B, H3.3 and H4
B8: 114 (nucleosome)
DNA 1: B1 DNA 1 with G117T, T118C, C119A, A121G, G123C, C125A, A126C
DNA 2: B6 DNA 2 with C29T, T30G, G32C, C34T, T36G, G37A, A38T
modifications: reconstituted with mouse histones H2A, H2B, H3.3 and H4
B9: 116 (nucleosome)
DNA 1: B1 DNA 1 with C119T, A120C, G122A, C124G, A126C
DNA 2: B1 DNA 2 with T28G, G30C, C32T, T34G, G35A
modifications: reconstituted with mouse histones H2A, H2B, H3.3 and H4
B10: 14 (nucleosome)
DNA 1: ATCCTGGAGAATCCCGTCAAGGCCACCGCTCAATTGGTCGTAGACAGCTCTAGCACCGCTTAAACGCACGTACGCGCTGTCCCCCGCGTTTTAACCGCCAAGGGGATTACTCCCTAGTCTCCAGGCACGTGTCAGATATATACATCCTGTGAT
DNA 2: ATCACAGGATGTATATATCTGACACGTGCCTGGAGACTAGGGAGTAATCCCCTTGGCGGTTAAAACGCGGGGGACAGCGCGTACGTGCGTTTAAGCGGTGCTAGAGCTGTCTACGACCAATTGAGCGGTGGCCTTGACGGGATTCTCCAGGAT
modifications: reconstituted with mouse histones H2A, H2B, H3.3 and H4
B11: 122 (nucleosome)
DNA 1: ATCCTGGAGAATCCCGGTGCCGAGGCCGCTCAATTGGTCGTAGACAGCTCTAGCACCGCTTAAACGCACGTACGCGCTGTCCCCCGCGTTTTAACCGCCAAGGGGATTACTCCCTAGTCTCCAGTCAAGGCCAAGATATATACATCCTGTGAT
DNA 2: ATCACAGGATGTATATATCTTGGCCTTGACTGGAGACTAGGGAGTAATCCCCTTGGCGGTTAAAACGCGGGGGACAGCGCGTACGTGCGTTTAAGCGGTGCTAGAGCTGTCTACGACCAATTGAGCGGCCTCGGCACCGGGATTCTCCAGGAT
modifications: reconstituted with mouse histones H2A, H2B, H3.3 and H4
B12: 125 (nucleosome)
DNA 1: B11 DNA 1 with T125G, A128T, G129C, G130A, C131A, C132G, A133G, A134C, G135C
DNA 2: B11 DNA 2 with C19G, T20G, T21C, G22C, G23T, C24T, C25G, T26A, A29C
modifications: reconstituted with mouse histones H2A, H2B, H3.3 and H4
B13: 124 (nucleosome)
DNA 1: B11 DNA 1 with T125G, A127T, A128C, G129A, G130A, C131G, C132G, A133C, A134C, G135A
DNA 2: B11 DNA 2 with C19T, T20G, T21G, G22C, G23C, C24T, C25T, T26G, T27A, A29C
modifications: reconstituted with mouse histones H2A, H2B, H3.3 and H4
B14: 123 (nucleosome)
DNA 1: B11 DNA 1 with T125G, C126T, A127C, G129A, C131G, A133C
DNA 2: B11 DNA 2 with T21G, G23C, C25T, T27G, G28A, A29C
modifications: reconstituted with mouse histones H2A, H2B, H3.3 and H4
B15: 126 (nucleosome)
DNA 1: ATCCTGGAGAATCCCGGTGCCGAGGCCGCTCAATTGGTCGTAGACAGCTCTAGCACCGCTTAAACGCACGTACGCGCTGTCCCCCGCGTTTTAACCGCCAAGGGGATTACTCCCTAGTCTCCAGGCACTCAAGGCCAATATACATCCTGTGAT
DNA 2: ATCACAGGATGTATATTGGCCTTGAGTGCCTGGAGACTAGGGAGTAATCCCCTTGGCGGTTAAAACGCGGGGGACAGCGCGTACGTGCGTTTAAGCGGTGCTAGAGCTGTCTACGACCAATTGAGCGGCCTCGGCACCGGGATTCTCCAGGAT
modifications: reconstituted with mouse histones H2A, H2B, H3.3 and H4

How the values were obtained:
[1] = target: NR5A2 wild type;histone octamer (Homo sapiens;, UniProt O00482;C0HKE1;Q6ZWY9;P84244;P62806 1-541;2-130;2-126;2-136;2-103, |); assay: SeEN-seq (EMSA of nucleosome library followed by sequencing); 0.8 uM human NR5A2; 20 mM Tris-HCl pH 7.5, 120 mM NaCl, 1 mM MgCl2, 10 uM ZnCl2, 1 mM DTT, 100 ug/ml BSA, room temperature, 30 min; 0.1 uM nucleosome library; high values mean tight binding
[2] = target: mouse Nr5a2 wild type;histone octamer (Mus musculus;, UniProt P45448;C0HKE1;Q6ZWY9;P84244;P62806 1-560;2-130;2-126;2-136;2-103, |); assay: SeEN-seq (EMSA of nucleosome library followed by sequencing); 1.2 uM mouse Nr5a2; 20 mM Tris-HCl pH 7.5, 120 mM NaCl, 1 mM MgCl2, 10 uM ZnCl2, 1 mM DTT, 100 ug/ml BSA, room temperature, 30 min; 0.1 uM nucleosome library; high values mean tight binding

Binder | binding signal [1] | binding signal [2]
B1 | 0.998 log2 enrichment (bound/unbound, relative to Widom 601) | 1.02 log2 enrichment (bound/unbound, relative to Widom 601)
B2 | 0.677 log2 enrichment (bound/unbound, relative to Widom 601) | 0.768 log2 enrichment (bound/unbound, relative to Widom 601)
B3 | 1.13 log2 enrichment (bound/unbound, relative to Widom 601) | 1.34 log2 enrichment (bound/unbound, relative to Widom 601)
B4 | 0.607 log2 enrichment (bound/unbound, relative to Widom 601) | 0.776 log2 enrichment (bound/unbound, relative to Widom 601)
B5 | 0.664 log2 enrichment (bound/unbound, relative to Widom 601) | 0.599 log2 enrichment (bound/unbound, relative to Widom 601)
B6 | 0.896 log2 enrichment (bound/unbound, relative to Widom 601) | 0.869 log2 enrichment (bound/unbound, relative to Widom 601)
B7 | 1.08 log2 enrichment (bound/unbound, relative to Widom 601) | 1.4 log2 enrichment (bound/unbound, relative to Widom 601)
B8 | 1.13 log2 enrichment (bound/unbound, relative to Widom 601) | 1.08 log2 enrichment (bound/unbound, relative to Widom 601)
B9 | 1.39 log2 enrichment (bound/unbound, relative to Widom 601) | 2.15 log2 enrichment (bound/unbound, relative to Widom 601)
B10 | 3.44 log2 enrichment (bound/unbound, relative to Widom 601) | 2.91 log2 enrichment (bound/unbound, relative to Widom 601)
B11 | 0.909 log2 enrichment (bound/unbound, relative to Widom 601) | 0.939 log2 enrichment (bound/unbound, relative to Widom 601)
B12 | 4.55 log2 enrichment (bound/unbound, relative to Widom 601) | 3.58 log2 enrichment (bound/unbound, relative to Widom 601)
B13 | 3.87 log2 enrichment (bound/unbound, relative to Widom 601) | 2.91 log2 enrichment (bound/unbound, relative to Widom 601)
B14 | 1.01 log2 enrichment (bound/unbound, relative to Widom 601) | 1.41 log2 enrichment (bound/unbound, relative to Widom 601)
B15 | 4.66 log2 enrichment (bound/unbound, relative to Widom 601) | 3.59 log2 enrichment (bound/unbound, relative to Widom 601)
